The results in this text go back to the supplement of paper PMC6555819.

The assay has as its system VDR homodimer (NR concentration 270 nM). Kind of assay: PBM binding z-score (relative to random genomic background probes); higher = stronger binding; sequences stand for … in GC…GCGATTGACAGCGTAGAATGAAGG
The procedure, abridged:
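Custom Agilent 4×180K protein-binding microarrays carried double-stranded probes, each with a 34-nt variable region. These regions held direct-repeat seeds, single-nucleotide variants, half-site ablations and random human genomic background sequences. Ligand-free nuclear receptor dimers were incubated on the arrays for 1 h, antibodies against each partner (one per run) detected binding, and scanned fluorescence was regression-normalized. Binding z-scores take the random background probes as reference.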
For the sequence ATCTCTAGGTAAAGTCCAGTGAAAGATCGATAGA, the PBM binding z-score was 0.0331.

AGAACGAGGGCAATGAGTTGATAGGACGGGTGGC displayed a PBM binding z-score of 3.01. Sequence ATGTCTAGGTAAAAGTTCAGTGAATCCCGAGGAT gave a PBM binding z-score of 0.949. With ATACCAAGGGGATCGTGAGGTCGTTGATACTAAC the figure was 2.27; with GCGACTGGGGCAAAGCAGGTTACCGTAAGGTTGG, -0.434. In turn, ATAGCAAGGTGATCGTGAGGTCGTTGATACTAAC displayed a PBM binding z-score of 1.97. Next, TCATATAGGTAAAAGGTGAAAGTCGGTGTGGTAA: 0.737; AGAATGAGGTTATGCGTAGATCAGGGAAGAAAGT: 0.644; CGTACGAGGGCATGAGTTGATAGCAAATGCCGAT: 1.67. Regarding TCTTGTAGATCAAGCAGGTTAAGCAAGCCTGAGT, the PBM binding z-score is -0.175. With AATACAGGCTCACTAGGCCAGAGTAGGTACGAAT the figure was -0.126. With GGAACGAGGGCCAAGTTGATAGCATCTGTCGACG the figure was -0.364. CCTAGTTGGTCAGGAGGACACACACCGGATATGA returned a PBM binding z-score of 0.975.

GCTTACGGGTCAAAGGTTATAGCTTGAATAGAAT had a PBM binding z-score of 1.45. The sequence TATACAGGGTCAAAGGCCCGAGTACGAATGTCGA yielded a PBM binding z-score of 2.5. With TCTATAAGTTGAAGGGCAACCGACGAGTCCGTTT, the PBM binding z-score came out at 1.57. The sequence CCAGACAGGTGAGCAGGTAACTCAGCCTCGATTA displayed a PBM binding z-score of -0.319. The sequence ACTAGCAGGCCAATTTTGGGTCACTCAAACAAAG gave a PBM binding z-score of -0.032. With CGTCCAAGTTCAAGGTCAGTGAAAGAGACTCGAA the figure was 4.98; with CGTCCAAGATCAAAGGTCAGTGAAGAGATGACGG, 1.07. The sequence CGTCAAAGTTCAAGGTAACGTAACAGAAAGCAGC came in with a PBM binding z-score of 3.12. Sequence TGAATAAGGTTAAAGATCAGGGAACGTGGCGTCG registered a PBM binding z-score of 0.301.

CGTCCAAGGTCAATGCTAGGTCAATGAAAGCATT registered a PBM binding z-score of 3.48.

For the sequence TAGCCTAGGTCATTGGGCCACTATAGTACGCATC, the PBM binding z-score is 1.77. GCACATAGGTAATACAAGGTGAAAGTCCGATTGT returned a PBM binding z-score of -0.0736. TCATATAGGTACAGGTGAAAGTCGAACGATATGA had a PBM binding z-score of 0.343.

CCTCGGAGGACAACAGGAGGCCAGAGCTGCCAGA: the PBM binding z-score is -0.208. CCTGCTAGGTCAGGGTCAGCTAATCTACAGTATG yielded a PBM binding z-score of 1.01. GCAGAGAGGTGAAACGCAGGTAACTCAGGGTGGC: the PBM binding z-score was -0.369. Sequence CGAACTAGGTCAGTGACAGGACAGTGAATAGTAA yielded a PBM binding z-score of 0.295.

As to GCTTATGGGTCAAAGGTTATAGCATGAATAGAAT, the PBM binding z-score turned out to be 1.13. In turn, CCTTACGGGTCACTCCGGGTTATAGCATCGGAGT gave a PBM binding z-score of 1.25. As for GGAACGAGGGCACGTTGATAGCAGAGTTTGATGG, the PBM binding z-score worked out at 1.03. As to GGAACGAGGGCAAAGTTGATATCATCTGTCGACG, the PBM binding z-score was 1.29. ACTACTAGTTGAGACGAGGGCAACCGATAGGTTG gave a PBM binding z-score of 0.599.

Sequence CGTCCAAGGGCAAAGGTCAGTGAAGAGATGACGG yielded a PBM binding z-score of 1.34. For the sequence ATATGTAGGTTAGCTGGGTTCATTCAGACTAGGC, the PBM binding z-score is 6.88. The sequence CCGAGTAGGTTATGGGTCATTCAGGCAACGGTGA showed a PBM binding z-score of 1.42. For the sequence GCTGCTAGGTCAGGGTGGTCAGCTAACGGGTACG, the PBM binding z-score was 0.245.
